Activity calls are given as the source filed them. Rule for the calls: active = hit-call score of the fitted dose curve at least 0.9, where 1 is the maximum; inactive = score below 0.9.

A short description of the assay: BSK_LPS_PGE2: BioMAP Diversity Plus: LPS Assay for Prostaglandin E2 (PGE2) Biomarker Activity (AID 2283082). The following applies: primary human HUVEC with PBMC; actives raise or lower the signal. The gist of the method:
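HUVEC plus human PBMC co-culture stimulated with LPS; secreted PGE2 quantified by ELISA 24 h after chemical dosing. Activity fitted bidirectionally against DMSO baseline; parallel SRB staining (0.1% SRB after 10% TCA fixation, 560 nm) flags overt cytotoxicity.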
Take `Cc1cc(C)nc(Nc2ccccc2)n1`: the outcome was inactive.

For `CC(C)Nc1nc(Cl)nc(NC(C)C)n1`, the result was inactive.

On to `CO/N=C(/C1=NOCCO1)c1ccccc1Oc1ncnc(Oc2ccccc2Cl)c1F`, for which the result was inactive.

Turning to `CNC(=O)Oc1cccc2ccccc12`, the AC50 (as a rule, the concentration giving half of the maximal activity seen) was 1.63 µM (active).

For the compound `COC(=O)c1c(C(F)F)nc(C(F)(F)F)c(C2=NCCS2)c1CC(C)C`, the concentration at half-maximal activity (AC50) was 12.2 µM (active).

Turning to `CC(C)(C)C(=O)C(Oc1ccc(Cl)cc1)n1cncn1` (stereo unspecified), the outcome was inactive.

On to `Clc1nc(Cl)nc(Nc2ccccc2Cl)n1`, for which the outcome was inactive.

For the compound `CCCCOCN(C(=O)CCl)c1c(CC)cccc1CC`, the outcome was inactive.

Turning to `CCOc1nc(F)cc2nc(S(=O)(=O)Nc3c(Cl)cccc3Cl)nn12`, the result was inactive.

As for `Cc1c(COC(=O)[C@@H]2[C@H](/C=C(\Cl)C(F)(F)F)C2(C)C)cccc1-c1ccccc1`, the concentration at half-maximal activity (AC50) is 4.57 µM (active).

For `Nc1c(Cl)c(Cl)nc(C(=O)O)c1Cl`, the outcome was inactive.

On to `O=C(O)c1c(Cl)ccc2cc(Cl)cnc12`, for which the outcome was inactive.

Regarding `C=C(C)CN(CC)c1c([N+](=O)[O-])cc(C(F)(F)F)cc1[N+](=O)[O-]`, the outcome was inactive.

As to `CC(C)NC(=O)N1CC(=O)N(c2cc(Cl)cc(Cl)c2)C1=O`, the result was inactive.

Turning to `Cc1ccc(N=CN(C)C=Nc2ccc(C)cc2C)c(C)c1`, the AC50 is 11.6 µM (active).

For the compound `CCOP(=S)(OCC)Oc1nc(Cl)n(C(C)C)n1`, the AC50 was 14.1 µM (active).

Take `Cc1nc(N(C)C)nc(OC(=O)N(C)C)c1C`: the result was inactive.

Take `C=CCOC(=O)C(C)(C)OC(=O)c1cc(-n2c(=O)cc(C(F)(F)F)n(C)c2=O)ccc1Cl`: the result was inactive.

As to `Nc1cnn(-c2ccccc2)c(=O)c1Cl`, the outcome was inactive.

`CCN(CC)C(=O)C(C)Oc1cccc2ccccc12` (stereo unspecified): the result was inactive.

`Nc1c(Cl)c(F)nc(OCC(=O)O)c1Cl`: the result was inactive.

For `CCOP(=O)(OCC)Oc1nc(Cl)c(Cl)cc1Cl`, the outcome was inactive.

For `CSC(=O)c1c(C(F)F)nc(C(F)(F)F)c(C(=O)SC)c1CC(C)C`, the result was inactive.

On to `COP(=O)(OC)O/C(C)=C/C(=O)N(C)C`, for which the concentration at half-maximal activity (AC50) was 17.3 µM (active).

As to `COc1cc(OC)nc(NC(=O)NS(=O)(=O)c2ncccc2OCC(F)(F)F)n1`, the result was inactive.

With `CN=C=S`, the result was inactive.

Consider `COc1cc(Cl)c(OC)cc1Cl`, for which the result was inactive.

`OC(c1ccc(Cl)cc1)(c1ccc(Cl)cc1)C(Cl)(Cl)Cl`: the AC50 was 17.5 µM (active).

As to `COC(=O)N(C(=O)N1CO[C@@]2(C(=O)OC)Cc3cc(Cl)ccc3C2=N1)c1ccc(OC(F)(F)F)cc1`, the result was inactive.

As to `CC(C)C1(C)N=C(c2ncccc2C(=O)O)NC1=O` (stereo unspecified), the outcome was inactive.

On to `CN/C(=N\[N+](=O)[O-])NCc1cnc(Cl)s1`, for which the result was inactive.

Take `Cn1c(-c2ccccc2)cc(-c2ccccc2)[n+]1C`: the result was inactive.

With `Clc1cccc(C(Cl)(Cl)Cl)n1`, the outcome was inactive.

`COC(=O)NS(=O)(=O)c1ccc(N)cc1`: the outcome was inactive.

`Cc1cnc(C2=NC(C)(C(C)C)C(=O)N2)c(C(=O)O)c1` (stereo unspecified): the result was inactive.

With `O=C(Nc1ccccc1-c1ccc(Cl)cc1)c1cccnc1Cl`, the result was inactive.

The values above are taken from PubChem BioAssay (EPA / NIEHS).
